# Source: PubChem BioAssay (NCATS)
# Records with an inconclusive call do not appear. A call without a number means that no potency is given here. The source made the active and inactive calls. The call rests on the fitted dose curve; in most records, active means well fitted cell-killing curve with a large enough effect; inconclusive means small, poorly fitted or top-dose-only effect, or effect the other way; inactive means flat fitted curve, though single readings scatter.
# Tested on: CAOV3
# Experiment: Primary qHTS to identify gynecologic anti-cancer compounds using libraries of approved drugs and bioactive compounds (AID 1345084); further: nearly all actives have a fitted effect of over 55% in size
# Conditions: Gynecologic cancer cell panel viability, ATPlite luminescence, 48 h; series mostly up to 57.5 µM
# Excerpt: National Center for Advancing Translational Sciences [NCATS] Assay Overview: Chemotherapeutic drug responses vary from cancer to cancer and from patient to patient. These variations could be caused by a number of factors including patient genomic background, tumor mutations, tumor heterogeneity, and aspects of drug treatment. Chemotherapeutic drug resistance is also a common issue and can lead to ineffective treatment and patient death. Here we have profiled the cell killing effects of thousands of compounds to characterize the responses in three gynecological cancers, identify cancer-selective compounds, and understand the diversity of responses to these compounds from pan-cancer suppressors to single cell line selective compounds. In this assay, we screened a 7,914 compound drug library that included approved drug and bioactive compounds in six ovarian, three cervical, and […] placental cancer cell lines using the ATPlite assay for cell viability. […] The cervical cancer cell lines included HeLa, Ca Ski, and C-33 A. The placental cancer cell lines included JEG-3. HEK 293T cells were used as the control cell line to determine the selectivity index. ATPlite is a luminescence based assay reliant on the conversion of a luciferase substrate to light in the presence of ATP. As a cytotoxic compound will suppress growth and decrease the number of cells, the concentration of ATP will decrease, and less light signal will be detected in the well.
# Assay Protocol Summary: 1,000 cells in 4 uL of media were dispensed into white, solid bottom 1536-well plates using a Multidrop Combi (Thermo Scientific). The Assay plates were incubated for 16 hours at 37 C with 5% CO2 in assay plates, followed by the addition of 23 nL of DMSO or drug dissolved in DMSO. Each compound was assayed in five concentrations (0.092, 0.46, 2.3, 11.5, and 57.5 uM), using the automated Wako 1536 Pin Tool workstation and incubated at 37 C with 5% CO2 48 hours. 4 uL of ATPlite, the ATP monitoring reagent, was then added to the each well of the assay plates using the Multidrop Combi reagent dispenser followed by incubation for 15 minutes at room temperature. The resulting luminescence was measured using the ViewLux plate reader.
# Potency means the concentration at half of the fitted maximal effect.
row,SMILES,Potency
1,CN(C)CC/C=C1\c2ccccc2Sc2ccc(Cl)cc21,inactive
2,CC(O)(P(=O)(O)O)P(=O)(O)O,inactive
3,CC(=O)OCC(=O)NCCCOc1cccc(CN2CCCCC2)c1,inactive
4,C[C@]12CCC(=O)C=C1CC[C@H]1[C@@H]3CC[C@](O)(C(=O)CO)[C@@]3(C)C[C@H](O)[C@@]12F,inactive
5,NC(=O)C(=O)N/N=C/c1ccc([N+](=O)[O-])o1,inactive
6,CO/N=C1\CN(c2nc3c(cc2F)c(=O)c(C(=O)O)cn3C2CC2)CC1CN (stereo not given),inactive
7,CN1CCN(C(c2ccccc2)c2ccccc2)CC1,inactive
8,CC(CCc1ccccc1)NCC(O)c1ccc(O)c(C(N)=O)c1 (stereo not given),inactive
9,CCN1CCN(c2cc3c(cc2F)c(=O)c(C(=O)O)cn3C2CC2)CC1,inactive
10,NC[C@H]1O[C@H](O[C@H]2[C@H](O)[C@@H](O[C@H]3O[C@H](CO)[C@@H](O)[C@H](N)[C@H]3O)[C@H](N)C[C@@H]2N)[C@H](N)[C@@H](O)[C@@H]1O,inactive
11,CCCSS/C(CCO)=C(\C)N(C=O)Cc1cnc(C)nc1N,inactive
12,COc1cccc(OC)c1C(=O)N[C@@H]1C(=O)N2[C@@H]1SC(C)(C)[C@@H]2C(=O)O,inactive
13,CC(=O)OCC(=O)[C@@]12N=C(C)O[C@@H]1C[C@H]1[C@@H]3CCC4=CC(=O)C=C[C@]4(C)[C@H]3[C@@H](O)C[C@@]12C,inactive
14,CC1(C)O[C@@H]2[C@@H](CO[C@@]3(COS(N)(=O)=O)OC(C)(C)O[C@@H]23)O1,inactive
15,C[C@]12C=CC(=O)C=C1CC[C@@H]1[C@@H]2[C@@H](O)C[C@@]2(C)[C@H]1CC[C@]2(O)C(=O)CO,inactive
16,Cc1nc2n(c(=O)c1CCN1CCC(c3noc4cc(F)ccc34)CC1)CCC[C@H]2O,inactive
17,Cc1ccc(O)c2ncccc12,inactive
18,CCCOC(C(=O)OC1CCN(C)CC1)(c1ccccc1)c1ccccc1,inactive
19,CC(=O)OCC(=O)[C@@]1(OC(C)=O)[C@@H](C)C[C@H]2[C@@H]3C[C@H](F)C4=CC(=O)C=C[C@]4(C)[C@@]3(F)[C@@H](O)C[C@@]21C,inactive
20,CN1CCC[C@@H]1c1cccnc1,inactive

row,SMILES,Potency
1,Cc1onc(-c2c(Cl)cccc2Cl)c1C(=O)N[C@@H]1C(=O)N2[C@@H]1SC(C)(C)[C@@H]2C(=O)O,inactive
2,CCOc1ccc2nc3cc(N)ccc3c(N)c2c1,12.6 µM (active)
3,CC(=O)OCC(=O)[C@@]1(O)CC[C@H]2[C@@H]3CCC4=CC(=O)C=C[C@]4(C)[C@H]3[C@@H](O)C[C@@]21C,inactive
4,OC(CCN1CCCCC1)(c1ccccc1)c1ccccc1,inactive
5,C[C@@H]1C[C@H]2[C@@H]3CCC4=CC(=O)C=C[C@]4(C)[C@@]3(F)[C@@H](O)C[C@]2(C)[C@H]1C(=O)CO,inactive
6,CCOC(=O)n1ccn(C)c1=S,inactive
7,c1ccc(-c2ccc(C(c3ccccc3)n3ccnc3)cc2)cc1 (stereo not given),inactive
8,COc1cccc(CCc2ccccc2OCC(CN(C)C)OC(=O)CCC(=O)O)c1 (stereo not given),inactive
9,Cc1cccn2c(=O)c(-c3nnn[nH]3)cnc12,inactive
10,O=C1OCCN1/N=C/c1ccc([N+](=O)[O-])o1,inactive
11,CC(C)(CO)[C@@H](O)C(=O)NCCCO,inactive
12,CCN(CC)CCOC(=O)C(c1ccccc1)C1CCCCC1 (stereo not given),inactive
13,Cc1cc2c(cc1CC(=O)c1sccc1S(=O)(=O)Nc1onc(C)c1Cl)OCO2,inactive
14,O=C(O)CCCCC(=O)O,inactive
15,O=c1[nH]c(=O)n([C@H]2C[C@H](O)[C@@H](CO)O2)cc1C(F)(F)F,inactive
16,C[C@@H](CN(C)C)CN1c2ccccc2Sc2ccccc21,inactive
17,CC(=O)OCC(=O)[C@@]1(O)[C@H](C)C[C@H]2[C@@H]3CCC4=CC(=O)C=C[C@]4(C)[C@@]3(F)[C@@H](O)C[C@@]21C,inactive
18,CC(C)COC(=O)c1ccc(N)cc1,inactive
19,CC(=O)[C@H]1CC[C@H]2[C@@H]3C[C@H](C)C4=CC(=O)CC[C@]4(C)[C@H]3[C@@H](O)C[C@]12C,inactive
20,COc1ccc(CN2CCN(C(c3ccc(F)cc3)c3ccc(F)cc3)CC2)c(OC)c1OC,inactive
